These results are taken from PMC4336329 (PLoS ONE, 2015).

About 14,000 (4.5%) of roughly 310,000 compounds showed an effect of 50% or more. Effects have a minus sign here. This excerpt belongs to a sample that is enriched for strong results.
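Also: peak tail current of the secondary pulse compared with the same well before compound.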

In the test the target is human ether-à-go-go-related gene (hERG) potassium channel (human, UniProt Q12809). Put plainly: primary screen, population patch clamp on CHO cells stably expressing hERG; higher = less effect of the substance.
Chain of human ether-à-go-go-related gene (hERG) potassium channel (Q12809 whole entry, looked up): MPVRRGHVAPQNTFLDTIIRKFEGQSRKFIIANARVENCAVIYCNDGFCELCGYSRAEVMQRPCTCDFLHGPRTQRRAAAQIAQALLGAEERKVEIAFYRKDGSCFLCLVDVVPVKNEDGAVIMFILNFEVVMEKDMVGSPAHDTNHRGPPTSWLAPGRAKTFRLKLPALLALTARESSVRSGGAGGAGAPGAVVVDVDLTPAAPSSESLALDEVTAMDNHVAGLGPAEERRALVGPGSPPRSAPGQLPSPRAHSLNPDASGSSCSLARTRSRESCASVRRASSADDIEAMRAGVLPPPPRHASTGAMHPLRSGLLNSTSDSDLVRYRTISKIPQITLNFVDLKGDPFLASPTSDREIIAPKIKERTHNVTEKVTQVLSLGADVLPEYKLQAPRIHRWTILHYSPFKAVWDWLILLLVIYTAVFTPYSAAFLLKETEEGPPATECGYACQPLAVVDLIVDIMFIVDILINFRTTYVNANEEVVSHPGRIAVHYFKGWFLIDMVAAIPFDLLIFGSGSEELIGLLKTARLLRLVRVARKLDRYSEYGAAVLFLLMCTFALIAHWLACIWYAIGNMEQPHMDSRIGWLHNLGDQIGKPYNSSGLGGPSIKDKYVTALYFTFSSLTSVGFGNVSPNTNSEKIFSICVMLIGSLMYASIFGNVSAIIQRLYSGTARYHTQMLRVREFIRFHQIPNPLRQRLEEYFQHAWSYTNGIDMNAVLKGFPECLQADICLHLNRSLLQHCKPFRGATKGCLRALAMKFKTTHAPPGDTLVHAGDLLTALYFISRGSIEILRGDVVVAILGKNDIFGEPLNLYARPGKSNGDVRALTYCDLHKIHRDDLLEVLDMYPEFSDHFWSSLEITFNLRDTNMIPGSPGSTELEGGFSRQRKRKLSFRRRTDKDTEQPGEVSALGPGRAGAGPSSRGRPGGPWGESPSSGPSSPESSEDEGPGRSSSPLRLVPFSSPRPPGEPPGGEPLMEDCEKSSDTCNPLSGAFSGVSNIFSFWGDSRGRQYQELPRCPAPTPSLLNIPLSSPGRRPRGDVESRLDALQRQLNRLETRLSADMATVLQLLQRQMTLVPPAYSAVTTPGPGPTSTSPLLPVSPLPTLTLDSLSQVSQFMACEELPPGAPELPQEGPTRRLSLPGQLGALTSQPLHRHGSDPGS
Consider `COCCOc1ccc(C(F)(F)F)cc1NC(=O)c1ccc(C)cc1`, for which the “hERG current change (%, negative = inhibition) at 10uM” value is listed as -0.151%. As to `CCN1CCN(CCC(=O)Nc2ccc(Br)cc2)CC1.Cl`, the “hERG current change (%, negative = inhibition) at 10uM” value was -24.4%. As to `O=C(Cc1c[nH]c2ccccc12)NCc1ccc2c(c1)OCO2`, the “hERG current change (%, negative = inhibition) at 10uM” value is 19.4%. Take `CC(C)CNC(=O)C1CCN(c2ccc(S(=O)(=O)N3CCOCC3)cc2[N+](=O)[O-])CC1`: the “hERG current change (%, negative = inhibition) at 10uM” value is listed as -38.8%. For `Cc1cc(C)n(CC(=O)NNC(=O)C2CC(=O)N(Cc3ccccc3Cl)C2)n1` (centres unmarked) the value was 1.16%. For `CCSc1nnc(CNC(=O)C23CC4CC(CC(C4)C2)C3)n1Cc1ccccc1` the value was -5.81%; for `O=C(c1cc(-c2cccc(O)c2)on1)N1CCN(C(c2ccccc2)c2ccccc2)CC1`, 10.8%. Turning to `Cc1cc(C)cc(Nc2cc(C)nc3nc(C)nn23)c1`, the “hERG current change (%, negative = inhibition) at 10uM” value is given as -14.7%. Take `COc1ccc(CNc2nc3nc(C)c(Cl)c(C)n3n2)cc1`: the “hERG current change (%, negative = inhibition) at 10uM” value was 2.05%. Turning to `CC(=O)OC[C@H]1O[C@@H](n2ccc(=O)[nH]c2=S)C(OC(C)=O)C1OC(C)=O` (some centres unmarked), the “hERG current change (%, negative = inhibition) at 10uM” value is given as -4.01%. Consider `Cc1c(CCN)ccc2c1[nH]c1ccccc12`, for which the “hERG current change (%, negative = inhibition) at 10uM” value is 0.0766%. On to `Cl.Fc1ccc(CCNCc2ccccc2Cl)cc1`, for which the “hERG current change (%, negative = inhibition) at 10uM” value is 1.24%. In the case of `CCOC(=O)c1cc(C(O)(C(=O)OC)C(F)(F)F)c(/N=C/N(C)C)o1` (centres unmarked), the “hERG current change (%, negative = inhibition) at 10uM” value was -6.94%.

Consider `O=C(OCc1ccccc1)c1cc(S(=O)(=O)N2CCCCC2)ccc1N1CCOCC1`, for which the “hERG current change (%, negative = inhibition) at 10uM” value is -27.3%. `Cc1ccc(C)c(OCCC(=O)OCC(=O)N2CCN(S(=O)(=O)c3ccc(Cl)cc3)CC2)c1`: the “hERG current change (%, negative = inhibition) at 10uM” value is -29.8%.

On to `CC(=O)Oc1ccc(-c2cc3ccccc3oc2=O)cc1`, for which the “hERG current change (%, negative = inhibition) at 10uM” value is reported as 0.436%. As for `COc1cc(OC)cc(C(=O)Nc2ccc(S(=O)(=O)Nc3ncccn3)cc2)c1`, the “hERG current change (%, negative = inhibition) at 10uM” value is listed as 12.8%. Consider `COCCNC(=O)c1ccc(-n2c(SCc3cccnc3)nc3ccccc3c2=O)cc1`, for which the “hERG current change (%, negative = inhibition) at 10uM” value is on record as -8.88%. As for `Cc1cnc(NC(=O)CSc2nnc(-c3cccs3)n2C)s1`, the “hERG current change (%, negative = inhibition) at 10uM” value is recorded as -59.4%. For `CC(C)=C1C2CCC1C1C(=O)N(NC(=O)c3ccco3)C(=O)C21` (centres unmarked) the value was -4.72%; for `CN(Cc1ccccc1)c1cc(Cl)nc(N)n1`, -1.61%; for `CC(C)(C)c1ccc(-c2conc2N)cc1`, 5.58%. `O=C(NCc1ccccc1)c1cc2ccccc2o1`: the “hERG current change (%, negative = inhibition) at 10uM” value is on record as -4.68%. Regarding `O=C(CN1C(=O)NC(Cc2ccccc2)C1=O)Nc1ccc(OC(F)F)cc1` (centres unmarked), the “hERG current change (%, negative = inhibition) at 10uM” value is recorded as -66.9%. Under `O=C(NCCc1ccccc1F)C1CCC(=O)N(CCCN2CCCC2=O)C1` (centres unmarked) stands -7.84%; under `O=C1CCN(Cc2ccc(Br)cc2)CCN1CCO`, -1.08%. In the case of `Cc1cccc(NC(=O)C2CCN(c3ncnc4c3nc3n4CCCCC3)CC2)n1`, the “hERG current change (%, negative = inhibition) at 10uM” value is -29.5%. On to `CCOC(=O)N1CCN(S(=O)(=O)c2ccc(C)cc2)CC1`, for which the “hERG current change (%, negative = inhibition) at 10uM” value is 17.9%. `CC(C)c1ccc(OCC(O)CN2CCCC2)cc1.Cl` (centres unmarked): the “hERG current change (%, negative = inhibition) at 10uM” value was -11.1%. For `CCN(CC)CCCNC(=O)c1cc(-c2cccc(Cl)c2)on1` the value was -60.7%; for `CCc1ccc(NS(=O)(=O)c2cc3[nH]c(=O)c(=O)[nH]c3cc2C)cc1`, 9.15%; for `CCNC(=O)NC(=O)CN(C)c1ccccc1`, 10.5%. For the compound `CCN(CC)S(=O)(=O)c1cccc(-c2nnc(SCC(N)=O)n2CCc2ccccc2)c1`, the “hERG current change (%, negative = inhibition) at 10uM” value worked out at -37.3%. In the case of `COc1ccc2c(c1OC)C(=O)OC2Nc1nc(-c2ccccc2)cs1` (centres unmarked), the “hERG current change (%, negative = inhibition) at 10uM” value is 8.12%.

As to `CC1CCN(C(=O)c2ccccc2NS(=O)(=O)c2ccccc2)CC1`, the “hERG current change (%, negative = inhibition) at 10uM” value is 8.52%. Turning to `Br.O=S(=O)(c1ccc(-c2csc(Nc3ccc(Br)cc3)n2)cc1)N1CCCC1`, the “hERG current change (%, negative = inhibition) at 10uM” value is 10.2%. For `Cc1nc2c(-c3ccc(F)cc3)c(C)nn2c(C)c1CCC(=O)NCc1ccco1` the value was -19.9%; for `Cc1csc2nc(COC(=O)c3cccc(N(C)C)c3)cc(=O)n12`, -32.5%; for `Cc1cc2nc(-c3ccc(SCC(=O)Nc4ccc(S(=O)(=O)N5CCCC5)cc4)nc3)[nH]c2cc1C`, 8.52%. For `COc1ccc(S(=O)(=O)N2CCc3ccccc32)cc1C(=O)N1CCOCC1` the value was -0.239%. For `COc1cc(CN2CCC(n3nccc3NC(=O)C3CC3)CC2)cc(OC)c1` the value was -66.3%. On to `COc1ccc2c(c1)C(c1cccs1)=NNC(c1cccnc1)=N2`, for which the “hERG current change (%, negative = inhibition) at 10uM” value stood at 10.4%. For `O=C(N/N=C/c1ccc[nH]1)c1ccccc1OCc1ccccc1Cl` the value was -25.5%; for `CC1=C[C@H](C)[C@H](c2c(F)cccc2Cl)CC1=O`, 6.22%; for `O=C(NCCc1cccc(Cl)c1)c1cccc([N+](=O)[O-])c1`, -15.7%.

For the compound `COc1cc(C(=O)Nc2ccc3c(c2)OCO3)ccc1-n1cnnn1`, the “hERG current change (%, negative = inhibition) at 10uM” value turned out to be -15.6%.

For `CCn1c(=O)c(C(=O)CN2CCc3ccccc32)c(N)n(Cc2ccccc2)c1=O`, the “hERG current change (%, negative = inhibition) at 10uM” value is 19%. Take `COc1ccccc1CNn1c(-c2cccc(C)c2)nc2ccccc2c1=O`: the “hERG current change (%, negative = inhibition) at 10uM” value is listed as -11%. For `C/C(=N\N=c1/sc2ccccc2n1C)c1ccc(N2CCOCC2)cc1` the value was 18.9%; for `CCCc1nc(SCC(=O)c2ccccc2)c2c(=O)n(C)c(=O)n(C)c2n1`, -23.5%. Regarding `Cn1nnnc1SC1CC(=O)N(c2ccccc2)C1=O` (centres unmarked), the “hERG current change (%, negative = inhibition) at 10uM” value amounted to 2.48%.

Regarding `COc1ccccc1N1CCN(C(=O)COc2ccc(S(=O)(=O)NC(C)C)cc2)CC1`, the “hERG current change (%, negative = inhibition) at 10uM” value was determined as -4.64%. For `COc1ccc(-c2sc(Nc3ccccc3)n[n+]2-c2ccc(F)cc2)c(OC)c1OC.[Cl-]`, the “hERG current change (%, negative = inhibition) at 10uM” value is reported as -72.2%. As to `COc1ccc(-n2nc3c(N4CCC(C(=O)N5CCCCCC5)CC4)nnc(C)c3c2C)cc1`, the “hERG current change (%, negative = inhibition) at 10uM” value is on record as -53.7%. Under `COc1ccccc1N1CCN(Cc2nc(-c3ccc(F)cc3)oc2C)CC1` stands -65.9%. For `O=C(c1ccc([N+](=O)[O-])cc1)N1CCSC1c1cccc(Cl)c1` (centres unmarked) the value was -69.3%. Under `CC(OC(=O)Cc1c[nH]c2ccccc12)C(=O)Nc1ccccc1F` (centres unmarked) stands -11.7%; under `CC(C)CN(C)Cc1c(C(=O)N2CCc3ccccc3C2)nc2ccc(Cl)cn12`, -53.2%. Consider `O=C(O)CCS(=O)(=O)c1ccc(-c2ccccc2)cc1`, for which the “hERG current change (%, negative = inhibition) at 10uM” value is on record as 19.3%. `Cc1cc(C)nc(/N=C2\NC(=O)CC(C(=O)O)N2c2ccc(Cl)cc2)n1` (centres unmarked): the “hERG current change (%, negative = inhibition) at 10uM” value is given as 14.9%.

In the case of `COc1ccccc1NS(=O)(=O)c1cccc(C(=O)NN)c1`, the “hERG current change (%, negative = inhibition) at 10uM” value worked out at -5.56%. Under `NC(=O)c1ccccc1NC(=O)CN1CCN(Cc2ccc(Cl)cc2Cl)CC1` stands -76.1%; under `O=C(NCc1ccccc1)C1=C[C@H](C2CCCCC2)C[C@H](OCCCCO)O1`, -3.07%; under `CN1CCN(c2ccc([N+](=O)[O-])cc2NC(=O)c2ccco2)CC1`, -66.9%. Take `Cc1cccc(OCC(=O)NCc2ccccc2)c1`: the “hERG current change (%, negative = inhibition) at 10uM” value is given as 13.6%. Take `OC1(c2cccc(C(F)(F)F)c2)CCN(CCN2CCCCC2)CC1`: the “hERG current change (%, negative = inhibition) at 10uM” value was found to be -3.82%. As to `COc1ccccc1/C=C/C(=O)NCC(=O)N/N=C(/C)c1ccco1`, the “hERG current change (%, negative = inhibition) at 10uM” value is reported as 7.74%. With `COc1ccc(OC)c(NC(=O)CCc2nnc3ccc(NCc4ccco4)nn23)c1`, the “hERG current change (%, negative = inhibition) at 10uM” value is given as -15.2%.

Turning to `COc1cc(C2NC(=O)NC(C)=C2[N+](=O)[O-])cc(OC)c1OC` (centres unmarked), the “hERG current change (%, negative = inhibition) at 10uM” value is reported as 9.03%. As to `CC(C)(C)NC(=O)Cn1nnc(-c2ccc(Cl)cc2)n1`, the “hERG current change (%, negative = inhibition) at 10uM” value was 2.32%.

For the compound `CC(=NCC1CCCO1)c1c(O)n(-c2ccc(C)cc2)c(=O)[nH]c1=O` (centres unmarked), the “hERG current change (%, negative = inhibition) at 10uM” value was -8.18%.

On to `Fc1ccc(-c2nnc(SCc3cccnc3)o2)cc1`, for which the “hERG current change (%, negative = inhibition) at 10uM” value stood at -3.91%. As to `CC(=O)NCCn1c(SCC(=O)OCc2ccccc2)nc2ccccc2c1=O`, the “hERG current change (%, negative = inhibition) at 10uM” value is -60.2%.

As for `CCn1ccnc1CN(C)C(=O)c1ccc(OC2CCN(CCc3ccccc3)CC2)cc1`, the “hERG current change (%, negative = inhibition) at 10uM” value turned out to be -24.8%.

For `Cc1ccc(-n2c(-c3ccncc3)n[nH]c2=S)c(C)c1`, the “hERG current change (%, negative = inhibition) at 10uM” value is given as 13.7%. As for `Cc1cccc(N(CC(O)CN(C)C)S(=O)(=O)c2ccccc2)c1.Cl` (centres unmarked), the “hERG current change (%, negative = inhibition) at 10uM” value is recorded as -63%. Regarding `COc1ccc2c(c1)c(=O)oc1c(C)c(OCc3cc(C(=O)O)oc3C)ccc12`, the “hERG current change (%, negative = inhibition) at 10uM” value is 22.5%. Regarding `CCOc1ccccc1C(=O)OCC(=O)NCCNC(=O)COC(=O)c1ccccc1OCC`, the “hERG current change (%, negative = inhibition) at 10uM” value is 5.95%. In the case of `O=C(c1cccc(F)c1)N1C2C=CC(C2)C1(C(F)(F)F)C(F)(F)F` (centres unmarked), the “hERG current change (%, negative = inhibition) at 10uM” value is given as -0.667%. Consider `Fc1ccccc1Nc1nc2ccccc2n2nnnc12`, for which the “hERG current change (%, negative = inhibition) at 10uM” value came out at 7.8%. As for `COc1ccc(CNn2c(-c3cccc(C)c3)nc3ccccc3c2=O)cc1OC`, the “hERG current change (%, negative = inhibition) at 10uM” value is -73.6%. Under `Cc1ccc(NC(=O)CN(C)Cc2ccc(F)cc2)c([N+](=O)[O-])c1` stands -17.8%; under `CCC(=O)Nc1ccc(C(=O)Nc2cccnc2)cc1`, -0.52%.

As to `O=C(O)c1ccccc1NC(=O)N1C[C@H]2C[C@@H](C1)c1cccc(=O)n1C2`, the “hERG current change (%, negative = inhibition) at 10uM” value is on record as 3.86%. In the case of `O=C(NCCN1CCN(Cc2ccc([N+](=O)[O-])cc2)CC1)C(=O)Nc1ccccc1`, the “hERG current change (%, negative = inhibition) at 10uM” value is -64.3%. For `O=C(O)c1cc(-c2ccc(Cl)cc2)n(-c2ccccc2)n1`, the “hERG current change (%, negative = inhibition) at 10uM” value was 30.3%.
